Screening results deposited in PubChem BioAssay by National Center for Advancing Translational Sciences (NCATS).
ClpP mod = qHTS Assay for Activators of ClpP; purified B. subtilis ClpP, FRET peptide cleavage, 20 min; Potency, µM (top dose mostly 57.5 µM); 1.9% of 340,000 active; AID 651965, 2013; active = well fitted falling curve with a large enough effect; inconclusive = small, poorly fitted or top-dose-only effect; inactive = no such curve, though single readings can be large or run the other way; note: the source files actives as falling curves though it sought activators and does not explain the sign; nearly all actives have a fitted effect of over 65% in size
Target sequence (P80244 whole entry, looked up): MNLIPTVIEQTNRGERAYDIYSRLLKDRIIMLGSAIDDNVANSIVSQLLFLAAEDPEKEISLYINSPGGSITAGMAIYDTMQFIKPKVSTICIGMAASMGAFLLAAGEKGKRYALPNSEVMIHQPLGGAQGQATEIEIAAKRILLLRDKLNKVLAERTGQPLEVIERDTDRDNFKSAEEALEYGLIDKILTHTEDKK
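Buffer: 100 mM Tris/HCl pH8, 100 mM KCl, 0.05% low protease BSA, 2.5% glycerol, 0.01% Tween-20. ClpP 10 microg/mL final; 20 min RT; delta FRET normalized to ADEP and DMSO controls.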
Epigenetic derep = epigenetic control regulation, reporter derepression; Potency, µM (top dose mostly 53.9 µM), hits mostly activators; 0.2% of 280,000 active; murine LDR cells, GFP reporter derepression, 30 h; note: nearly all actives have a fitted effect of over 60% in size
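GFP-positive cell count by laser-scanning cytometry (objects 20–120 um) after 30 h, 37 C compound exposure of murine LDR cells; reporter is CMV-GFP integrated at a silenced locus, inducible by HDAC or DNMT inhibitors.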
PINK1 expr mod = changes PINK1 expression; AID 624263; PINK1 immunofluorescence, high-content cytometry, 24 h; 0.2% of 410,000 active; Potency, µM (titrated, usually from 76.6 µM), most hits filed as activators; active = well fitted activation curve with a large enough effect; inconclusive = small, poorly fitted or top-dose-only effect; cell line not stated here; note: nearly all actives have a fitted effect of over 65% in size
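Compound titrations (5 concentrations, 24 h) on a stable cell line; DMSO and CCCP controls. Endpoint: fixed-cell PINK1 immunofluorescence with mitochondrial, cell and nuclear markers, scanned by microplate cytometer.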
Sfp PPTase inh = inhibitors of Bacillus subtilis Sfp phosphopantetheinyl transferase; Q9F4F7; 3.5% of 310,000 active; AID 1490; Potency, µM, usual class: inhibitors; Biochemical Sfp PPTase activity, qHTS;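 note: the enzyme is Sfp with the accession as filed and its product quenches rhodamine fluorescence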
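With Hepes-Na pH 7.6 buffer containing 10 mM MgCl2, Sfp (15 nM) modified BHQ-2-YbbR (12.5 uM) using rhodamine-CoA (5 uM). Two reads 30 minutes apart at 525/598 nm yielded each well's rate.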
VP16 counter = inhibits Gal4-VP16 luciferase reporter, ROR gamma counter-screen; Drosophila S2 Gal4-VP16 UAS-luciferase, luminescence, 20 h; Potency, µM (series often up to 53.6 µM), hits mostly inhibitors; 3.5% of 310,000 active;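 note: Gal4-VP16 expression switched on by copper sulfate through the metallothionein promoter; nearly all actives have a fitted effect of over 50% in size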
RORg inh = ROR gamma (mouse) transcription inhibition. Potency, µM (titrated, usually from 53.6 µM), most hits filed as inhibitors. 5.4% of 310,000 active. Drosophila S2 Gal4-RORgamma UAS-luciferase reporter, 20 h; note: nearly all actives have a fitted effect of over 60% in size
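Compounds are pin-transferred onto Drosophila Schneider cells expressing a copper-inducible Gal4–ROR gamma transactivation domain fusion. After 1 hr, copper sulfate is added to 700 uM final; luciferase is read 20 hr later.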
Large screens that a line does not name were inactive; ! = not confirmed by another sample. In the library only some 8.1% were active in any assay of this set; here they are far more common. Unless noted, calls come from the whole dose curve; as a rule, active = well fitted curve in the direction sought with a large enough effect; inconclusive = small, poorly fitted or top-dose-only effect, or another doubt; inactive = no such curve, though single readings can be large; an effect the other way counts as inactive or inconclusive.

CN(Cc1ccccc1)C(=O)c1[nH]cnc1C(=O)N[C@@H](Cc1ccccc1)C(=O)OCc1ccccc1	VP16 counter 10µM, RORg inh 10µM
Cc1ccc(-c2cc(NC(=O)c3ccccc3)on2)cc1	none (no result: ClpP mod, Epigenetic derep)
CCOCCCNC(=O)N1CCN(S(=O)(=O)c2ccc3c(ccn3C)c2)CC1	none (no result: Sfp PPTase inh, VP16 counter, RORg inh)
Cc1cc(C)c(NC(=S)N(CCN2CCCCC2)Cc2ccco2)c(C)c1	RORg inh 10µM (no result: ClpP mod)
O=C(Nc1ccccc1)c1nc[nH]c1C(=O)N1CCN(c2ccccc2)CC1	none (no result: Epigenetic derep, Sfp PPTase inh, VP16 counter, RORg inh)
C[C@H](N)CCP(=O)(O)O	none (no result: ClpP mod, PINK1 expr mod, VP16 counter, RORg inh)
Cc1ccc(NC(=O)CSc2nc3c(c(=O)[nH]2)CN(Cc2ccccc2)CC3)cc1Cl	none (no result: Sfp PPTase inh, VP16 counter, RORg inh)
C[C@H]1C(=O)N(S(=O)(=O)c2ccc([N+](=O)[O-])cc2)[C@H]1c1ccc(F)cc1	none (no result: ClpP mod, Epigenetic derep, PINK1 expr mod)
Cc1ccc(-c2noc(CNC(=O)c3ccccc3)n2)cc1	none (no result: Sfp PPTase inh, VP16 counter, RORg inh)
COC(=O)c1cnn(-c2ccc(F)cc2F)c1/C=N/NC(N)=S	none
O=C(CSc1nnc(NC(=O)C2CC(=O)N(c3ccc(F)cc3)C2)s1)NCc1ccco1 (stereo unspecified)	none (no result: Epigenetic derep)
CCSc1nsc(NC(=O)Nc2ccccc2F)n1	PINK1 expr mod inconclusive, RORg inh inconclusive (no result: Epigenetic derep)
CCCn1c(C(C)NS(=O)(=O)c2ccccc2)n[nH]c1=S (stereo unspecified)	RORg inh 10µM (no result: Epigenetic derep)
Nc1c2c(nc3ccc(Br)cc13)N(c1ccccc1)CC2	ClpP mod inconclusive, Sfp PPTase inh 18µM
COc1ccc(Cc2nc3ccccc3n2CC(=O)N/N=C/c2ccc(C)cc2O)cc1OC	VP16 counter 6.3µM, RORg inh 3.5µM
CC(C)C(C)(C#N)NC(=O)CSc1nc2scc(-c3ccco3)c2c(=O)n1-c1ccccc1 (stereo unspecified)	Sfp PPTase inh 7.9µM
Cc1ccc(-c2nnc(SCc3nc4ccccc4[nH]3)n2Cc2ccco2)cc1	VP16 counter inconclusive, RORg inh 11.2µM
COC(=O)c1cnn(-c2ccccc2)c1/C=N/NC(=S)Nc1ccccc1	Epigenetic derep inconclusive, VP16 counter 3.5µM, RORg inh 0.89µM
CC(=O)Oc1ccc(C(=O)Nc2ccc3c(c2)C(=O)N(CCC(=O)O)C3=O)cc1	ClpP mod 28µM
O=C1/C(=C/c2ccc(F)cc2)SC(=S)N1Nc1ncc(C(F)(F)F)cc1Cl	Sfp PPTase inh 50µM
CCc1cc(C(=O)Nc2nc(-c3ccccn3)cs2)sc1C	none (no result: Epigenetic derep, Sfp PPTase inh, VP16 counter, RORg inh)
N#Cc1cc2c(nc1SCC(=O)N1CCCCC1)CCCCC2	Sfp PPTase inh 56µM
Cc1cccc(CNC(=O)C(=O)Nc2ccccc2C)c1	none (no result: Sfp PPTase inh, VP16 counter, RORg inh)
COc1ccc(C2C(C(=O)c3cccs3)=C(O)C(=O)N2c2nnc(C)s2)cc1OC (stereo unspecified)	Sfp PPTase inh 56µM
Cc1cc(C(=O)Nc2sc(C)c(-c3ccc(F)cc3)c2C(N)=O)no1	ClpP mod 13µM
N#Cc1c(Cl)nc(N/N=C/c2ccccc2)c(Cl)c1Cl	Sfp PPTase inh inconclusive, VP16 counter 5.01µM, RORg inh 8.91µM
CC(C)CNC(=O)COC(=O)c1ccc(F)cc1Cl	none (no result: ClpP mod)
CC(NC(=O)COc1cccc(Br)c1)C(=O)O (stereo unspecified)	ClpP mod 28.2µM
CCOC(=O)c1c(N2C(=O)C=CC2=O)sc(C)c1C	Sfp PPTase inh 2.5µM, RORg inh 4.5µM (no result: PINK1 expr mod)
Cc1sc(-n2c(C)ccc2C)c(C#N)c1C	PINK1 expr mod inconclusive, Sfp PPTase inh 63µM
Cn1cccc1-c1nc2ccc([N+](=O)[O-])cc2[nH]1	Sfp PPTase inh 79µM (no result: ClpP mod, Epigenetic derep)
Nc1c(C(=O)Nc2ccc(F)cc2)sc(=S)n1-c1ccccc1F	Sfp PPTase inh 32µM
CCOc1cccc(-c2c(C(=O)N/N=C/c3ccc(C)s3)nnn2-c2nonc2N)c1	VP16 counter 4µM, RORg inh 2.5µM (no result: Epigenetic derep)
COc1ccc(C(=O)Nc2cc(-c3ccc(C)cc3)no2)cc1	RORg inh 3.2µM (no result: Epigenetic derep)
CCn1c(C(=O)N2CCCC(C(=O)NCCCc3ccccc3)C2)cc2sccc21 (stereo unspecified)	VP16 counter 11µM, RORg inh inconclusive (no result: PINK1 expr mod)
O=C(Nc1ccc(C(F)(F)F)cc1)c1cc(S(=O)(=O)NC2CCCCCC2)ccc1F	Epigenetic derep inconclusive (no result: Sfp PPTase inh, VP16 counter, RORg inh)
COc1cc(C(=O)NNC(=O)/C=C/c2ccccc2)cc(OC)c1OC	none (no result: ClpP mod, Epigenetic derep, Sfp PPTase inh, VP16 counter, RORg inh)
CNC(=O)CSc1nnc(NC(=O)C2CC(=O)N(c3ccccc3OC)C2)s1 (stereo unspecified)	Sfp PPTase inh 50.1µM (no result: Epigenetic derep)
O=C(CSc1nc2nccnc2c(=O)n1CCc1c[nH]c2ccccc12)Nc1ccc(F)cc1	none (no result: Sfp PPTase inh, VP16 counter, RORg inh)
Cc1cccc(-c2nc3ccccc3n2Cc2ccccc2)c1	PINK1 expr mod inconclusive (no result: Sfp PPTase inh, VP16 counter, RORg inh)
CCOC(=O)C1CCN(C(=S)Nc2ccc(C)cc2)CC1	RORg inh inconclusive
Cc1c(C(=O)N(C)Cc2cscn2)sc2ncnc(NC[C@H]3CCc4ccccc4O3)c12	none (no result: ClpP mod, Epigenetic derep, Sfp PPTase inh, VP16 counter, RORg inh)
CN1C(=O)Cc2cc(S(=O)(=O)NCc3ccccc3Cl)ccc21	none (no result: Sfp PPTase inh, VP16 counter, RORg inh)
